Inconclusive results are not listed. Active and inactive are the calls of the source. Unless noted, calls come from the whole dose curve; as a rule, active = well fitted curve in the direction sought with a large enough effect; inconclusive = small, poorly fitted or top-dose-only effect, or another doubt; inactive = no such curve, though single readings can be large; an effect the other way counts as inactive or inconclusive.
What was measured:
[1] = Cell Viability - BJ (AID 421; calls by dose curve;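 note: potency is the fitted concentration of half-maximal effect; cells exposed to compound for 40 hours at 37 °C before readout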); conditions: BJ fibroblast viability, qHTS
Summary of the method: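 Normal human BJ foreskin fibroblasts, 1500/well in complete medium, treated 40 hr at 37 °C. Cellular ATP by CellTiter-Glo luminescence; normalized to DMSO and 100 uM tamoxifen, AC50 from Hill fit.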

[2] = Cell Viability - MRC5 (AID 434; calls by dose curve;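 note: potency is the fitted concentration of half-maximal effect; potency reflects cytotoxicity seen as loss of intracellular ATP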); conditions: MRC5 lung fibroblast viability, qHTS
Summary of the method: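 MRC5 normal human lung fibroblasts, 1500 cells/well, exposed to compound for 40 hr at 37 C. Cellular ATP was read by CellTiter-Glo luminescence; data normalized to DMSO and 100 uM tamoxifen, with AC50 from Hill fits.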

[3] = Cell Viability - SK-N-SH (AID 435; calls by dose curve;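 note: potency is the fitted concentration of half-maximal effect; compound exposure lasted 40 h at 37 °C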); conditions: SK-N-SH neuroblastoma cell viability qHTS
Summary of the method: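 Luminescent ATP signal served as the viability read-out after 40 hours of compound treatment of human neuroblastoma SK-N-SH cells. Concentration-response data, scaled between DMSO and 100 uM tamoxifen, gave AC50 values by standard Hill modeling.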

[4] = Cell Viability - N2a (AID 540); conditions: N2a mouse neuroblastoma cell viability; activity change, negative = cytotoxicity: at 92.2 µM (top of the series); note: nearly all actives have a fitted effect of over 45% in size; note: potency is the fitted concentration of half-maximal effect;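 for activity change, negative = cytotoxicity: plate controls were DMSO alone for no effect and tamoxifen control for full effect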
Summary of the method: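 Mouse neuroblastoma N2a cells (1500/well) were preincubated 5 hr at 37 °C, then exposed to compounds for 40 hr at 37 °C in complete medium. Viability was read as intracellular ATP by CellTiter-Glo luminescence; AC50 from Hill fits.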

[5] = Cell Viability - SH-SY5Y (AID 544); conditions: SH-SY5Y neuroblastoma cell viability; viability change, negative = cytotoxic: at 92.2 µM (top of the series); note: nearly all actives have a fitted effect of over 55% in size; note: potency is the fitted concentration of half-maximal effect
Summary of the method: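 Human neuroblastoma SH-SY5Y cells (1500/well) in complete medium were exposed to compounds for 40 hr at 37 °C; intracellular ATP was then quantified by CellTiter-Glo luminescence after 20 min at room temperature. AC50 came from Hill-equation concentration-response fits.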

[6] = Cell Viability - Renal Proximal Tubule (AID 545); conditions: renal proximal tubule cells viability, primary cells of rat origin; activity change, negative = cytotoxicity: at 91.7 µM (top of the series); note: nearly all actives have a fitted effect of over 40% in size; note: potency is the fitted concentration of half-maximal effect
Summary of the method: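 Luminescent ATP signal (CellTiter-Glo) served as the viability read-out after 40 hr compound exposure of freshly isolated rat proximal tubule cells at 37 °C. Concentration-dependent ATP loss was fitted with the Hill equation to give AC50.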

[7] = Cellular Toxicity (caspase-3) HepG2 (AID 654); conditions: HepG2 caspase-3 activation, luminescence; series mostly up to 92.2 µM; note: potency is the fitted concentration of half-maximal effect;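 for caspase-3 activation: cells exposed to compound for 16 hours before reading; 0% = DMSO alone and 100% = caspase signal from 100 µM tamoxifen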
Summary of the method: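 HepG2 cells (1500/well) in complete medium were treated with compounds for 16 hr at 37 °C. Caspase-3/7 activity was then read as luminescence from peptide-aminoluciferin cleavage. AC50 came from Hill fits, normalized to DMSO and 100 uM tamoxifen.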

[8] = target: Cytochrome P450 3A4 (Homo sapiens) (UniProt P08684); assay: qHTS Assay for Inhibitors and Substrates of Cytochrome P450 3A4 (AID 884); conditions: recombinant CYP3A4, Luciferin-PPXE luminescence; series mostly up to 57.1 µM; note: nearly all actives have a fitted effect of over 50% in size; note: potency is the fitted concentration of half-maximal effect; for activity change, negative = inhibition: % is set by controls: 0 for no effect and ±100 for the full control effect
Cytochrome P450 3A4 (Homo sapiens), sequence (P08684 whole entry, looked up): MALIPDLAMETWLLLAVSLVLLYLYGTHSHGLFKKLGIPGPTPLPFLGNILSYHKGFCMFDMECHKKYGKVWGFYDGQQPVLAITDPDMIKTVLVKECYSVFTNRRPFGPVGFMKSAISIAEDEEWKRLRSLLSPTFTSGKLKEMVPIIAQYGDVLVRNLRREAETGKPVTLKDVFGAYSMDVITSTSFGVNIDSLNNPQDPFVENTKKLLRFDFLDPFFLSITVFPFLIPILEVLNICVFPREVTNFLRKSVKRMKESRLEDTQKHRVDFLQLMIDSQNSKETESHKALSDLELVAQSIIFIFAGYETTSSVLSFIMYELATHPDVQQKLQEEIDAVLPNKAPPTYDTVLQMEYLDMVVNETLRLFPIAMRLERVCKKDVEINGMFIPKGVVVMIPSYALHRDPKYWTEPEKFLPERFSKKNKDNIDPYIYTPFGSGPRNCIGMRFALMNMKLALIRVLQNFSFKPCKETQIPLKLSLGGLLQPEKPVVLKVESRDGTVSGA
Summary of the method: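 20 nM human CYP3A4 with 25 uM Luciferin-PPXE (at KM) in 200 mM KPO4, preincubated 10 min with compound; NADPH regeneration started a 60 min RT reaction. Luciferin detected by luminescence, normalized to 57 uM ketoconazole as full inhibition.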

[9] = target: Cytochrome P450 3A4 (Homo sapiens) (UniProt P08684); assay: qHTS Assay for Activators of Cytochrome P450 3A4 (AID 885); conditions: recombinant CYP3A4, Luciferin-PPXE luminescence, 60 min; series mostly up to 57.1 µM; note: nearly all actives have a fitted effect of over 65% in size
Summary of the method: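 Human CYP3A4 (20 nM) with Luciferin-PPXE at 25 uM (its KM) in 200 mM KPO4; 10 min compound preincubation, then NADPH regeneration and 60 min reaction at RT. Luciferin read by luminescence; normalized to 57 uM ketoconazole full inhibition.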

[10] = target: Peroxisome proliferator-activated receptor alpha (Homo sapiens) (UniProt Q07869); assay: qHTS assay for small molecule agonists of the peroxisome proliferator-activated receptor alpha (PPARalpha) signaling pathway (AID 651778); conditions: PathHunter PPARalpha complementation, chemiluminescence, 6 h; max response: stronger effect = higher value; note: % of control where 0% means no effect
Peroxisome proliferator-activated receptor alpha (Homo sapiens), sequence (Q07869 whole entry, looked up, the tested form may be a part): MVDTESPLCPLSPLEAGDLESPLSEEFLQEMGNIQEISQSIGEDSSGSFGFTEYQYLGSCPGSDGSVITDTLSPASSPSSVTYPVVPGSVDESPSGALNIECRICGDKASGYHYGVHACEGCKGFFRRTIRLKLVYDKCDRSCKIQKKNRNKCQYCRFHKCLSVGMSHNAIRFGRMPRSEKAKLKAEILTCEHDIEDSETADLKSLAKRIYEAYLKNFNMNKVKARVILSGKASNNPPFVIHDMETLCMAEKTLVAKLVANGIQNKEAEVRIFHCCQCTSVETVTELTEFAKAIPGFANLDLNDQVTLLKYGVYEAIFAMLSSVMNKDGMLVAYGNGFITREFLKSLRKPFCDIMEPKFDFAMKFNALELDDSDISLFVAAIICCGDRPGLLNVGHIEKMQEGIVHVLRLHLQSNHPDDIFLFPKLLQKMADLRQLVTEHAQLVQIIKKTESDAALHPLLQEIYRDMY
Summary of the method: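 Enzyme-fragment complementation assay in which ligand-bound PPARalpha translocates and forms an active enzyme that generates chemiluminescence. Cells were plated overnight, exposed to compound for 6 hr at 37 C, and then given detection reagent for 60 min at room temperature.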

[11] = qHTS assay for cell viability of HEK293 cells (AID 743288); conditions: ATP luminescence (CellTiter-Glo), 18 h; max response: stronger effect = lower value; note: nearly all actives have a fitted effect of over 50% in size; note: potency is the fitted concentration of half-maximal effect; for max response: % is set by controls: 0 for no effect and ±100 for the full control effect
Summary of the method: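 HEK293 parental, 2,000 cells/well; ≥5 h pre-incubation 37 C; pintool compound addition; 18 h, 37 C; CellTiter-Glo 30 min RT; luminescence read.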

[12] = qHTS assay for cell viability of the p53RE-bla HCT-116 cell line (AID 743292); conditions: p53RE-bla HCT-116 viability, ATP luminescence, 16 h; series mostly up to 95 µM; note: nearly all actives have a fitted effect of over 55% in size; note: potency is the fitted concentration of half-maximal effect
Summary of the method: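 Compound-exposed HCT-116 (p53RE-bla) cells, 4,000 per well, were kept 16 h at 37 C following a 5 h preincubation. Cell number was estimated from total ATP by CellTiter-Glo luminescence read after 30 min at room temperature.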

[13] = Cellular Toxicity (caspase-3) HUV-EC-C (AID 656); conditions: HUV-EC-C cells, caspase-3 activation (apoptosis); series mostly up to 92.2 µM
Summary of the method: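 qHTS; HUV-EC-C, 1000 cells/well; 5 hr settle, 16 hr cmpd, 37°C; Caspase-Glo 3/7, 20 min RT; luminescence. Norm: DMSO = 0%, tamoxifen 100 uM = 100%. Hill-fit AC50.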

[14] = Cellular Toxicity (caspase-3) Mesangial (AID 660); conditions: mesangial cells, normalized: DMSO 0%, 100 µM tamoxifen 100%; at 91.7 µM (top of the series);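 note: cells exposed to compound for 16 h before the caspase read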
Summary of the method: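 Human renal glomerular mesangial cells (1000/well) were treated with compounds for 16 h at 37 °C in complete medium, then caspase 3/7 activity was read by Caspase-Glo luminescence. Data were normalized to DMSO and 100 uM tamoxifen; AC50 from Hill fits.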

[15] = Cellular Toxicity (caspase-3) N2a (AID 665); conditions: N2a cells, luminescence; Potency: caspase-3 activation; series mostly up to 92.2 µM;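 note: compound exposure lasted 16 h at 37 °C before readout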
Summary of the method: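 Mouse N2a neuroblastoma cells (1500/well) were treated with compounds for 16 h at 37 °C, then caspase-3/7 activity was read by Caspase-Glo luminescence after 1 h at room temperature. Data were normalized to DMSO and 10 uM staurosporine; AC50 from Hill fits.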

[16] = Cellular Toxicity (caspase-3) Renal Proximal Tubule (AID 667); conditions: renal proximal tubule cells, primary cells freshly taken from rat, solvent-only wells 0%, staurosporine 100%; series mostly up to 91.7 µM;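 note: cells exposed to compound for 16 hours at 37 °C before detection; 0% = DMSO basal and 100% = 10 µM staurosporine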
Summary of the method: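 AC50 derived by standard Hill fit of concentration-response data, normalized between DMSO basal and 10 uM staurosporine as 100% stimulation. Cells: primary rat kidney proximal tubule, 16 h treatment at 37 °C.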

[17] = NFAT Signaling Pathway (AID 444; active = well fitted curve in either direction with a large enough effect, not every such curve was filed as active;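 note: carbachol stimulus at about its EC50 of 1 µM final; % is set by controls: 0 for no effect and ±100 for the full control effect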); conditions: Jurkat NFAT-bla M1, carbachol, beta-lactamase ratio, 5 h; at 17.2 µM (top of the series) unless noted
Summary of the method: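 Jurkat cells with NFAT-driven β-lactamase reporter and co-expressed M1 receptor, stimulated with carbachol (final 1 uM, ~EC50), compound titration, 5 h at 37 °C. CCF4 loaded 1 h at RT; 460/530 nm ratio gave %activity and AC50.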

[18] = Stat Signaling Pathway (AID 446; active = well fitted curve in either direction with a large enough effect, not every such curve was filed as active;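 note: ME-180 cervical cancer cells given 40 pM IL-6 alongside compound; SIE-controlled beta-lactamase reporter measured as 460/530 nm FRET emission ratio; % is set by controls: 0 for no effect and ±100 for the full control effect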); conditions: ME-180 SIE beta-lactamase reporter, IL-6 stimulated, 5 h; at 17.2 µM (top of the series) unless noted
Summary of the method: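 ME-180 cells carrying a SIE-driven beta-lactamase reporter are stimulated with 40 pM IL-6 for 5 h at 37C in the presence of compound. The 460/530 nm FRET substrate ratio is read after 2.5 h at RT. Data are normalised to 300 pM IL-6 and to 125 nM JAK inhibitor controls.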

[19] = target: Glucocorticoid receptor (Homo sapiens) (UniProt P04150); assay: GR-GFP Redistribution (AID 450;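 active = compounds whose dose series gives a full or clear partial fitted curve of increased nuclear translocation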; note: potency is the fitted concentration of half-maximal effect); conditions: U2OS GR-GFP nuclear translocation, laser cytometry, 2 h; series mostly up to 20.6 µM
Glucocorticoid receptor (Homo sapiens), sequence (P04150 whole entry, looked up): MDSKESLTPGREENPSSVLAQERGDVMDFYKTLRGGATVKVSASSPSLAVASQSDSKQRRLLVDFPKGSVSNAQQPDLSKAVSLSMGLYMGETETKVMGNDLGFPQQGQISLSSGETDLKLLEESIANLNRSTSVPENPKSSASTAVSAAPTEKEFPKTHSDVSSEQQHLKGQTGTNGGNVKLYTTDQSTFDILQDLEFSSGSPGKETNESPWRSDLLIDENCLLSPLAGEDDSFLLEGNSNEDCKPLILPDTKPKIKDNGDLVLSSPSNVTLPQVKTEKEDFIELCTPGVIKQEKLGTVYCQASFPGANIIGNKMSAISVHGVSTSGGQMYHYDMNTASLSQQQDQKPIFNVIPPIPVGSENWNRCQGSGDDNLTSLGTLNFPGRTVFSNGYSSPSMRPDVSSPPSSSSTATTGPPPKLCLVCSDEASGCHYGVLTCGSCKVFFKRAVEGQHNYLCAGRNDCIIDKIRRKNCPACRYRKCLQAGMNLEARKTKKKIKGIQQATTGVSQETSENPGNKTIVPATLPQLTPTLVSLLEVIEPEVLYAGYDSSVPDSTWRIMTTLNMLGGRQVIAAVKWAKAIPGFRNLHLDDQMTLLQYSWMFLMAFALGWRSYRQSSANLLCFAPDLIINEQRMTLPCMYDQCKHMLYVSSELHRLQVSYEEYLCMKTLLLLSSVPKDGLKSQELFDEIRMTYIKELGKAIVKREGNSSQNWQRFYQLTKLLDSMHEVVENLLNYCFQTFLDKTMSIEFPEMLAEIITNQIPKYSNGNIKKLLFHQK

CCCCCCCC[N+](CCCCCCCC)(CCCCCCCC)CCCCCCCC
active: Potency [1] 14.5 µM | Potency [2] 10.3 µM | Potency [3] 9.44 µM | Potency [4] 3.16 µM | Potency [5] 7.94 µM | Potency [6] 10 µM | Potency [7] 12.6 µM | Potency [8] 12.6 µM | Potency [11] 28.2 µM | Potency [12] 44.7 µM
inactive: Potency [9] | max response [10] 6.05%

O=Cc1ccc(Cl)c(Cl)c1
inactive: Potency [1] > 92 µM | Potency [2] > 92 µM | Potency [3] > 92 µM | Potency [4] | Potency [5] | Potency [6] | Potency [7] | Potency [13] | caspase-3 activation [14] -1.53% | Potency [15] | outcome [16] | Potency [8] | max response [10] 1.8% | max response [11] -7.75% | Potency [12]

CCOC(=O)C1/C(=N\O)CC(C)(O)C(C(=O)OCC)C1c1ccc(OC)c(OC)c1 (configuration not stated)
inactive: activity change, negative = inhibition [17] -0.404% | activity, negative = inhibition [18] 0.164%

O=C(COc1ccc(-c2nnc(N3CCCCC3)c3ccccc23)cc1)N1CCCCC1
inactive: activity change, negative = inhibition [17] -4.72%

Cc1ccc(C(=O)CSC2=C(C#N)C(c3ccco3)C3=C(CCCC3=O)N2)cc1 (configuration not stated)
inactive: activity change, negative = inhibition [17] -8.28% | activity, negative = inhibition [18] -22.5% | Potency [19] > 20.6 µM

CC/C(=C(\c1ccccc1)c1ccc(OCCN(C)C)cc1)c1ccc(O)cc1
inactive: caspase-3 activation [14] -2.42% | Potency [15] | outcome [16] | max response [10] -3.76%
active: Potency [1] 45.1 µM | Potency [2] 43.3 µM | Potency [3] 34.3 µM | Potency [4] 31.6 µM | Potency [5] 31.6 µM | activity change, negative = cytotoxicity [6] -109% | Potency [7] 50.1 µM | Potency [12] 70.8 µM

CCCc1cc(-n2ccnc2C)n2c(nc3ccccc32)c1C#N
inactive: activity change, negative = inhibition [17] 6.63% | activity, negative = inhibition [18] -3.66%

CN(C)c1ccc(C2(c3ccc(N(C)C)cc3)OC(=O)c3cc(N(C)C)ccc32)cc1
inactive: Potency [1] > 92 µM | Potency [2] > 92 µM | Potency [3] > 92 µM | Potency [4] | Potency [5] | Potency [6] | Potency [7] | Potency [13] | caspase-3 activation [14] 0.256% | Potency [15] | outcome [16] | Potency [9] | max response [10] -2.57% | max response [11] -3.92% | Potency [12]
